Compound activity: PubChem, NMMLSC
RPL19A TOR yeast = alters RPL19A-GFP fluorescence in TOR pathway yeast screen | S. cerevisiae RPL19A-GFP strain, flow cytometry, 3 h; stronger effect = lower value | percent response vs DMSO, % at 10 µM | actives 0.3% (n = 330,000) | AID 2025;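 active = percent response vs DMSO below 50%; inconclusive = fewer than 70 events counted for the yeast strain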;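 also: median channel GFP fluorescence of the barcoded RPL19A-GFP strain; lower means less RPL19A-GFP as with rapamycin TOR inhibition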
CIT2-GFP yeast = modulators of TOR pathway CIT2-GFP in S. cerevisiae; S. cerevisiae CIT2-GFP strain, flow cytometry, 3 h; 100 means same as DMSO wells; GFP response vs DMSO, % at 10 µM; actives 0.065% (n = 320,000);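 active = GFP response relative to DMSO above a set limit, near the screen mean plus 3 SD, cut at about 150% in these data; inconclusive = Fewer than 70 cells measured for a yeast strain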;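 also: ratio of well median GFP fluorescence to mean of DMSO wells on the plate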
MEP2-GFP yeast = alters MEP2-GFP fluorescence in TOR pathway yeast screen. S. cerevisiae MEP2-GFP strain, flow cytometry GFP, 3 h; 100% = DMSO control level. GFP response vs DMSO, % at 10 µM. actives 0.51% (n = 330,000). AID 2016;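 active = GFP response versus DMSO above a set limit, roughly screen mean plus 3 SD, cut at about 180% in these data; inconclusive = fewer than 70 cells counted for a yeast strain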;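 also: median GFP fluorescence of the barcode-gated MEP2-GFP cells per well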
AGP1-GFP MLPCN = modulators of TOR pathway AGP1-GFP in S. cerevisiae. S. cerevisiae AGP1-GFP multiplex flow cytometry, 3 h; GFP as percent of DMSO wells. actives 0.02% (n = 320,000). AID 2066. GFP response vs DMSO, % at 10 µM;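 active = GFP response relative to DMSO above a set limit, near screen average plus 3 SD, cut at about 150% in these data; inconclusive = fewer than 70 cells counted for the yeast strain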;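 also: median GFP channel fluorescence of the gated AGP1 strain per well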
LAP4-GFP MLPCN = alters LAP4-GFP fluorescence in TOR pathway yeast screen; actives 0.34% (n = 320,000); S. cerevisiae LAP4-GFP multiplex, flow cytometry GFP, 3 h; median GFP as percent of DMSO wells; GFP response vs DMSO, % at 10 µM;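 active = GFP response vs DMSO above a set limit, about the screen mean plus 3 SD, cut at about 150% in these data; inconclusive = under 70 cell events counted for the yeast strain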
Hits are given with their value; i = inactive; ? = inconclusive; nt = not tested or not shown; + = active, no number; [ ] = remark or other dose. Compounds with a hit are over-represented: about 0.92% of the library has one in this group of screens.

SMILES | RPL19A TOR yeast | CIT2-GFP yeast | MEP2-GFP yeast | AGP1-GFP MLPCN | LAP4-GFP MLPCN
CCN(CC)S(=O)(=O)c1ccc(S(=O)(=O)Nc2c(C)nn(C)c2C)cc1 | i | i | i | i | i
OCc1ccccc1SSc1ccccc1CO | i | i | i | i | 192
CCCS(=O)(=O)Nc1cccc(-c2ccc3nnc(C)n3n2)c1 | i | i | i | i | i
O=C(Nc1ccnn1C1CCN(Cc2cccc(OCCO)c2)CC1)c1cccc(F)c1 | i | i | i | i | i
C(=N\Nc1ccccn1)/c1c[nH]c2ccccc12 | i | i | 207 | i | i
CC(=O)NC(NC(C)=O)c1ccc(N(C)C)cc1 | 39[may fluoresce violet] | ? | 219[may fluoresce violet] | i | i
O=C(COc1ccc(Br)cc1)Nc1ccc(-c2nnc(-c3ccco3)o2)cc1 | 48.5[may fluoresce violet] | ? | 177.0[may fluoresce violet] | i | i
Cc1cccc(Nc2nc(-c3cccs3)cs2)n1 | i | i | i | i | i
Cc1ccc(C(NC(=O)C(C)C)c2cc([N+](=O)[O-])c3cccnc3c2O)cc1 (stereo unspecified) | i | i | i | i | i
Cc1cc(NS(=O)(=O)c2ccc(NC(=O)c3ccccc3F)cc2)no1 | i | i | i | i | i
Cc1cccn2c(=O)c3cc(C(=O)NCC4CCCO4)c(=N)n(C4CCCC4)c3nc12 (stereo unspecified) | 24[may fluoresce violet] | ? | ? | ? | i
CC(C)(C)OC(=O)N1CCN(C(=O)c2[nH]cnc2C(=O)Nc2nccs2)CC1 | i | i | i | i | i
Cn1c(=O)c2ccccc2n(Cc2cccc(F)c2)c1=O | i | i | 179 | i | i
CCCC(c1nnnn1CC(=O)OCC)N(Cc1cc2c(C)cc(C)cc2[nH]c1=O)C1CCCC1 (stereo unspecified) | i | ? | 180.9[may fluoresce violet] | i | i
C=CCc1c(O)c(CC)cc2c(C)cc(=O)oc12 | 45.1[may fluoresce violet] | ? | 250.9[may fluoresce violet] | ? | i
O=c1oc(-c2cccc(Cl)c2)nc2c1cnn2-c1ccccc1 | i | ? | 207.6[may fluoresce violet] | i | i
COc1cc(/C=C/C(=O)c2c(O)ccc3c(C)cc(=O)oc23)ccc1O | i | i | i | i | 160
O=C(CCS(=O)(=O)c1ccc2c(c1)NC(=O)CS2)NCCc1ccc(Cl)cc1 | i | i | i | i | i
CC(C)(C)c1ccc(C(=O)NCCC(=O)N2CCC3(CC2)NCCc2[nH]cnc23)cc1 | 16.6[may fluoresce violet] | ? | 188.8[may fluoresce violet] | ? | i
CSc1nc(N2CCOCC2)c2ccccc2n1 | i | i | i | i | i
COc1ccc(N(CC(=O)NC2CCCCCC2)S(=O)(=O)c2ccccc2)cc1Cl | i | i | i | i | i
Cc1cc(-c2csc3nc[nH]c(=S)c23)cc(C)c1C | i | i | 184.9 | i | i
CC(=O)c1ccc(S(=O)(=O)Nc2ccc3c(c2)OCO3)cc1 | i | i | i | i | i
COc1ccc(-c2cc(=O)n(-c3nc4ccccc4[nH]3)[nH]2)cc1 | i | i | i | i | 181.1
Cn1ccnc1CN1CCCCC1C(=O)Nc1ccc(Oc2cccnc2)cc1 (stereo unspecified) | i | i | i | i | i
SMILES | RPL19A TOR yeast | CIT2-GFP yeast | MEP2-GFP yeast | AGP1-GFP MLPCN | LAP4-GFP MLPCN
CCCCN(C)CCNC(=O)c1cc2c(-c3cccc(OC)c3)nn(C)c2s1 | i | i | i | i | i
CC(=O)N(Cc1ccccc1)c1c(N)nc(N)[nH]c1=O | i | i | i | i | i
COc1ccc(OC)c(NC(=O)CN2CCc3ccccc3C2)c1 | 38.8[may fluoresce violet] | ? | 395.5[may fluoresce violet] | i | i
CSc1nc(-c2ccc(C)cc2)nc(N)c1C#N | i | i | i | i | i
CC(=O)c1ccc(C(=O)N(CCN(C)C)c2nc3c(Cl)cccc3s2)cc1 | 47[may fluoresce violet] | ? | 198[may fluoresce violet] | ? | i
Cc1nnc(SCc2ccc(F)cc2Cl)s1 | 19[may fluoresce violet] | ? | 181[may fluoresce violet] | ? | i
CCOC(=O)CC1C(=O)NCCN1S(=O)(=O)c1ccc(NC(C)=O)cc1 (stereo unspecified) | i | 150.4[may fluoresce green] | i | i | i
COc1ccc(C(=O)CCC(=O)NC2=NCCS2)cc1 | i | i | i | i | i
O=C1/C(=C/c2ccc(N3CCCC3)cc2)NC(=S)N1C1CC1 | 42.1[may fluoresce violet] | ? | 329.0[may fluoresce violet] | ? | i
CCc1ccc(C(=O)Cn2ncc(Cl)c(Cl)c2=O)cc1 | i | ? | 196[may fluoresce violet] | nt | i
COc1ccc(NC(=O)CN2CCc3ccccc3C2)c([N+](=O)[O-])c1 | i | i | i | i | i
O=C(/C=C/c1c(Cl)cccc1Cl)NCCCn1ccnc1 | i | i | i | i | i
